Assay outcomes from PubChem.
HPGD inh: qHTS Assay for Inhibitors of HPGD (15-Hydroxyprostaglandin Dehydrogenase); Potency, µM, most hits filed as inhibitors; 4.3% of 150,000 active; purified HPGD, NADH fluorescence kinetic, PGE2 substrate; 15-hydroxyprostaglandin dehydrogenase [NAD(+)] (Homo sapiens), P15428; AID 894, 2007
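NADH formation kinetics: reaction with 30 uM PGE2 and 1 mM NAD+ (final), 20 nM enzyme, Tris-HCl pH 8 with Tween 20, after 15 min compound preincubation at room temperature. Fluorescence change, last versus first of five reads.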
IMPase cell inh: qHTS Assay for Identifying the Cell-Membrane Permeable IMPase Inhibitors. Inositol monophosphatase 1 (Rattus norvegicus), P97697. CHO-M1 cells, IP1 accumulation, HTRF TR-FRET ratio. inhibition (IP1 accumulation), % at 46.1 µM. 120,000 tested, under 10 active. AID 901, 2007; active means well fitted curve in the direction sought with a large enough effect in the signal ratio, not every such curve was filed as active; inconclusive means small, poorly fitted or top-dose-only effect, or a change in a side signal; inactive means no such curve, though single readings can be large or run the other way; the % refers to the signal ratio;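 further: cells stimulated with carbachol in lithium chloride buffer; higher means more IMPase inhibition seen as more IP1 and lower FRET ratio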
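Seeded CHO-M1 cells were dosed with compound at up to 46 uM, stimulated with carbachol for 30 min, then lysed in IP-One detection reagents. Higher IP1 lowers the TR-FRET signal.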
ALDH1A1 inh: qHTS Assay for Inhibitors of Aldehyde Dehydrogenase 1 (ALDH1A1). 7.3% of 220,000 active. Purified ALDH1A1, NADH fluorescence, propionaldehyde substrate. Potency, µM (titrated, usually from 75.3 µM), most hits filed as inhibitors
Target sequence (P00352 whole entry, looked up): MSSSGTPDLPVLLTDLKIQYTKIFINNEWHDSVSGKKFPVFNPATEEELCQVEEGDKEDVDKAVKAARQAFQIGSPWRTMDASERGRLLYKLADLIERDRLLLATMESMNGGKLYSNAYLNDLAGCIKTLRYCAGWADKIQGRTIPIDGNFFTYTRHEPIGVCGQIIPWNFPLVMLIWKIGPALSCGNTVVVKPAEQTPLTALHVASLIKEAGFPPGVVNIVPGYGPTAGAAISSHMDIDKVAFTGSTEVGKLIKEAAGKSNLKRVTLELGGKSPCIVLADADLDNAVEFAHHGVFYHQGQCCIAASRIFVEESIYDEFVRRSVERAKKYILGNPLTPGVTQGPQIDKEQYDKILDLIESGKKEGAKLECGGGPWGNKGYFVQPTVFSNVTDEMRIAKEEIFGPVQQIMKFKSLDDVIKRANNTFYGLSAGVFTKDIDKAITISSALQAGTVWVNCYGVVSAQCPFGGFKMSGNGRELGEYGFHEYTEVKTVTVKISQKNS
A number is an active result; . = inactive; ? = inconclusive; / = no result shown; [ ] = remark or other dose. A selection: hits, their analogues and other compounds. The true share with any hit is near 9%. Unless noted, the call rests on the fitted dose curve; in most records, active means well fitted inhibition curve with a large enough effect (not every such curve was filed as active); inconclusive means small, poorly fitted or top-dose-only effect, or another doubt; inactive means no such curve, though single readings can be large or run the other way.

SMILES | HPGD inh | IMPase cell inh | ALDH1A1 inh
COc1ccc(C(NC(=O)C2CCCCC2)c2c(O)ccc3ccccc23)cc1 (stereo not given) | . | / | .
Cc1ccc(NC(=O)c2c(C)nn(-c3ccccc3)c2Cl)cc1 | 14µM | . | .
O=S(=O)(Oc1ccccc1/C=N/n1cnnc1)c1ccccc1 | / | / | 22.4µM
Cc1ccc(NC(=O)CN(C)C(=S)NC2CC2)cc1 | / | / | .
COC(=O)c1c(NC(=O)c2ccco2)sc(C(=O)N(C)C)c1C | ? | . | ?
COc1nccc(-c2ccc(F)cc2)c1C#N | / | / | .
COC(=O)c1ccc(Oc2ccc(C(F)(F)F)cn2)cc1 | / | / | .
Cc1ccc(/C=C/C(=O)NCc2cccs2)cc1 | 14µM | / | ?
C[C@@]1(C(NC(=O)c2ccc(-c3ccccc3)cc2)c2ccc(Cl)cc2)C[C@H]1C1CCCCC1 (stereo not given in full) | . | / | .
Cc1nc(NC(=O)CCl)sc1C(=O)N(C)C | / | / | 32µM
O=c1c2ccccc2nnn1Cc1ccc2ccccc2c1 | / | / | .
CCCCOc1ccc(/C=C/C(=O)OCC(=O)N2CC(=O)Nc3ccccc32)cc1OCC | ? | . | .
Cc1cccc(C)c1[N+](=O)[O-] | . | / | ?
N#C/C(=C\c1ccc(N2CCOCC2)o1)C(=O)Nc1ccc(O)cc1 | / | / | 20µM
C=CCOC(=O)N[C@H](/C(C(=O)OC)=C(\C)NCc1ccccc1)c1cccc(C(F)(F)F)c1 | . | / | .
CCOc1ccc(OCC(=O)c2c(O)c3ccccc3oc2=O)cc1 | 12.6µM | . | 8.91µM
Cc1ccccc1NS(=O)(=O)c1cc(C(=O)N2CCc3ccccc3C2)ccc1C | . | . | .
C/C(=N/N=C/c1ccc(N(C)C)cc1)c1ccccc1 | . | / | 25.1µM
O=C1[C@H]2[C@H]3[C@H](O)[C@H](O)C/C(=N/OC[C@@H](O)COCc4ccco4)[C@H]3CC[C@@H]2C(=O)N1C1CCCCC1 | / | / | .[13.5 µM]
O=C(/C=C/c1ccco1)NC1CCCC1 | / | / | 22.4µM
CSc1ccccc1C(=O)N1CCN(c2cccc(Cl)c2)CC1 | / | / | .
O=C1N=c2ccccc2=C1c1[nH]c(=S)[nH]c1O | . | . | 11µM
Cn1c(SCc2ccccn2)nnc1-c1ccccc1 | / | / | .
CCN(CC)S(=O)(=O)c1ccc(S(=O)(=O)Nc2ccc3c(c2)oc2ccccc23)cc1 | . | . | ?
O=C(NNS(=O)(=O)c1ccc(F)cc1)c1sccc1-n1cccc1 | / | / | .
SMILES | HPGD inh | IMPase cell inh | ALDH1A1 inh
Cc1cc(C)n2nc(SCc3ncc(-c4ccccc4)o3)nc2n1 | ? | . | ?
CCOc1ccc(Br)cc1S(=O)(=O)Nc1ccccc1N1CCOCC1 | . | . | ?
COC(=O)c1ccc(-n2c(C)cc(C(=O)CCl)c2C)cc1 | / | / | 0.447µM
COc1ccccc1-n1cnnc1SCC(=O)Nc1cc(C)on1 | / | / | 5.01µM
CCOC(=O)C1CCCN(Cc2ccc3c(c2)OCO3)C1 (stereo not given) | . | ? | 13µM
CCOC(=O)C1=C2NC(=O)c3ccccc3N2C(=O)C1 | / | / | 25.1µM
CS(=O)(=O)Nc1cccc(-c2nc(NCCN3CCOCC3)c3ccccc3n2)c1 | . | / | .
CO[C@]1(C2=NCCN2)COc2ccccc2O1 | . | . | .
CC(=O)c1cc(C(=O)N2CCCC(CCC(=O)N(C)CCc3ccccn3)C2)cs1 (stereo not given) | / | / | .
CCOc1ccc(C(=O)Nc2ncccc2Cl)cc1 | / | / | .
O=C(NCC1CCCO1)C(=O)c1c[nH]c2ccccc12 (stereo not given) | / | / | .
C[N+]1(CCN2C(=O)C3CC=C(Cl)CC3C2=O)CCOCC1 (stereo not given) | / | . | .
Cc1ccc(-n2cc(-c3ccccc3)c3c(N4CCN(C)CC4)ncnc32)cc1 | / | / | .
CCOc1ccc(N=Nc2c(=O)[nH]n3c(=O)cc(C)[nH]c23)cc1 | 40µM | . | .
O=C(O)CC1S/C(=N/N=C/c2ccc(-c3ccccc3[N+](=O)[O-])o2)NC1=O (stereo not given) | 15.8µM | . | 8.91µM
O=[N+]([O-])c1cccc(-c2ccc(/C=N/Nc3nc(N4CCCCC4)nc(N4CCCCC4)n3)o2)c1 | / | / | .
C=C1CC[C@H](O)C/C1=C/C=C1\CCC[C@]2(C)[C@@H]([C@H](C)CC[C@@H](O)C(C)(C)O)CC[C@@H]12 | . | / | .
CC(C)C(NC(=O)c1ccc2c(c1)OCO2)C(=O)N/N=C\c1ccco1 (stereo not given) | . | . | .
NC(=S)Nc1cccc2cc3ccccc3cc12 | . | . | ?
CN(C)C(=O)CSc1cnc2ccccc2n1 | / | / | .
O=C(Nc1ccc(S(=O)(=O)NC2CCCCC2)cc1)c1ccc(Br)o1 | 14.1µM | . | .
Cc1c2cc[n+](CCN3CCCCC3)cc2c(C)c2c1[nH]c1ccc(O)cc12 | . | / | .[13.5 µM]
CCO/C=C/C(O)(CNC(=O)c1ccc(C(C)(C)C)cc1)C(F)(F)F (stereo not given) | 25µM | / | .
CCOC(=O)c1ccc(NC(=O)COc2ccc(S(=O)(=O)NC(C)CC)cc2)cc1 (stereo not given) | . | . | .
COc1ccc2c(c1)O[C@@H](c1ccc3c(c1)OCO3)[C@H](OC(=O)NS(=O)(=O)c1ccc(C)cc1)C2=O | . | / | .
SMILES | HPGD inh | IMPase cell inh | ALDH1A1 inh
CC(=O)OC(C(=O)NC1CCCCC1)c1ccc(Cl)cc1 (stereo not given) | . | . | .
CCOC(=O)c1ccc(N/N=C/c2cc(Br)cc([N+](=O)[O-])c2O)cc1 | / | / | .
COc1cccc(NC(=O)CCNS(=O)(=O)c2cccc3nsnc23)c1 | / | / | .
COc1ccc(Oc2ncc3nc(-c4cccs4)c(=O)n(-c4ccccc4)c3n2)cc1 | . | / | .
COc1ccc(Oc2ccc(N/C=C3\CCCC3=O)cc2)cc1 | . | / | ?
CCOC(=O)c1cnc2ccc(C)cc2c1Nc1ccc(N(CC)CC)cc1 | / | . | /
N#Cc1nc(Cc2ccccc2)oc1NCCN1CCOCC1 | . | . | .
O=C(O)c1cc(Cl)c(Cl)cc1C(=O)N1CCCC1 | . | . | .
CN(C)c1ccc(/C=N/n2ncc3ccccc32)cc1 | ? | . | ?
O=c1c(F)cn(C2CCCO2)c(=O)n1Cc1c(Cl)cccc1Cl (stereo not given) | 16µM | . | .
O=C(CSc1ncnc2ccccc12)N1CCCC1 | . | . | .
C/C(NC1CCCCC1)=C(/C#N)C(=O)NCCN1CCOCC1 | . | . | .
COc1ccc2c(C)cc(SCC(=O)N3CCOCC3)nc2c1 | . | . | 22µM
CN1CCN(c2nc(-c3ccccc3)ncc2S(=O)(=O)c2ccccc2)CC1 | / | / | 14.1µM
Cc1cc(N2CCCC2)nc2ccc(NC(=S)NCCCN3CCC(C)CC3)cc12 | / | / | .
Cc1c(C(=O)O)nc(/C=C\C(=O)O)[nH]c1=O | . | / | .[13.5 µM]
O=c1[nH]c2ccc(S(=O)(=O)N3CCC(Cc4ccccc4)CC3)cc2o1 | / | ? | .
Cc1ccc(Cl)c2c1=NC(=O)C=2c1[nH]c(=S)[nH]c1O | / | / | .
Cc1cc(NC(=O)CSc2nnnn2-c2ccccc2)no1 | / | / | 15.8µM
Cc1ccc(N2C(=O)c3ccccc3C2Nc2ccc(S(=O)(=O)N3CCCCC3)cc2)nc1 (stereo not given) | . | . | 14µM
CC(C)CCCC(C)C1CCC2C3CC=C4CC(O)CCC4(C)C3CCC12C (stereo not given) | . | . | .
